Data on 13 molecules can be found in PubChem BioAssay (EPA / NIEHS).

Active and inactive are the calls of the source. Rule for the calls: active = hit-call score of the fitted dose curve at least 0.9, where 1 is the maximum; inactive = score below 0.9. Peptide text beside a SMILES is read from it.

The assay is described as follows: CCTE_Shafer_MEA_acute_burst_number: CCTE's Neural Acute Assay for Single-Electrode Bursts, Shafer Lab (AID 2284013). On the procedure:
CCTE_Shafer_MEA_acute assay is conducted using Axion Biosystems 48 well microelectrode array (MEA) plates and Maestro recording system. Each well of the MEA plate contains a grid of 16 microelectrodes embedded in the culture surface. Electrically active cells, such as neurons, can be cultured over the electrodes, and electrical activity in these cells can be recorded extracellularly. The spontaneous firing of neurons is captured from each electrode on a microsecond timescale providing both temporally and spatially precise data. […] The CCTE_Shafer_MEA_acute assay uses primary cultures of rat cortical neurons. As these cultures mature over time, neural networks develop functional activity and form cohesive networks in which electrical activity can be highly coordinated. Baseline 40-minute recordings are made on days post-plating 13 or 15, followed by a secondary 40-minute recording after chemical exposure.CCTE_Shafer_MEA_acute_burst_number is a component of the CCTE_Shafer_MEA_acute assay. It measures the total number of single-electrode bursts (temporally-clustered groups of action potential firing) during a recording in a microelectrode array (MEA) using Axion Biosystems Maestro 768 channel amplifier with the AxIS adaptive spike detector. The recordings before and after chemical treatment are used to calculate a percent change in the burst number in each well.Data from the assay component CCTE_Shafer_MEA_acute_burst_number was analyzed into 1 assay endpoint. This assay endpoint, CCTE_Shafer_MEA_acute_burst_number, was analyzed in the negative analysis fitting direction relative to DMSO as the negative control and baseline of activity. Using a type of functional reporter, gain or loss-of-signal activity can be used to understand electrical activity.
Spontaneous activity in the cortical cultures was recorded using an Axion Biosystems Maestro 768 channel amplifier and Axion Integrated Studios (AxIS) v1.8 (or later) software. The amplifier recorded from all channels simultaneously (gain = 1200 x; sampling rate = 12.5 kHz/channel): raw signals were filtered with a Butterworth band-pass filter (300-5000 Hz), which filters out slower local field potentials leaving only fast potentials, i.e., "spikes", arising from extracellular currents associated with action potentials (Pine 2006; Wheeler and Nam 2011). On-line spike detection of filtered signals was conducted with the AxIS adaptive spike detector, using a threshold of 8x the root mean squared (rms) noise on each channel. Any electrodes with rms noise levels greater than 5 uV were grounded (e.g., no data were recorded). Once grounded, an electrode was grounded for the duration of the experiment. All recordings were conducted at 37 C. Wells were deemed usable if on the day of the exposure >/= 10 electrodes were active (defined as >/= 5 spikes/min). On DIV 13 or 15, a minimum of three wells from one cortical culture preparation were treated with each compound (0.03-40 uM). Prior to recording baseline activity, each mwMEA plate was placed in the Maestro at 37 C and allowed to sit for 20 min while firing rates stabilized. Baseline activity (40 min) was recorded before the addition of each compound. An additional 40 min of spontaneous activity was recorded in the presence of each compound. Changes in network parameters relative to baseline were assessed following compound treatment.
On to `Oc1ccccc1Cc1ccccc1O`, for which the AC50 was 0.159 µM (active). The same measure, in the same setting: under `c1ccc(Nc2cccc3ccccc23)cc1` stands 1.25 µM (active). In the case of `C1CNCCN1`, the molecule was classed as inactive.

On to `Cc1c(C(=O)c2c[nH]n(C)c2=O)ccc(S(C)(=O)=O)c1C1=NOCC1`, for which the call was inactive. On the same count and under the same terms, under `Nc1nc(N)nc(-c2ccccc2)n1` stands “inactive”; under `CCCC(C)C(=O)OCC` (stereo not drawn), “inactive”. Same read-out and setting: then `CC(CCC(=O)O)(c1ccc(O)cc1)c1ccc(O)cc1`, with “inactive”. Turning to `Nc1cccc(N)n1`, the AC50 was 0.003 µM (active). Take `CCCCCCCCCCCC(=O)N(C)CC(=O)O`: the call was inactive. Still for that read-out and setting: under `CC/C=C\CCOC(=O)c1ccccc1O` stands “inactive”; under `CC(C)C(=O)OCCc1ccccc1`, “inactive”. With `CC1(C)CC(O)CC(C)(C)N1[O]`, the molecule was classed as inactive. The same measure, in the same setting: under `COC(=O)[C@H](Cc1ccccc1)NC(=O)[C@@H](N)CC(=O)O` (H-Asp-Phe-OMe) stands “inactive”.

For orientation: AC50 means the concentration giving half of the maximal activity seen.
